Data from PubChem BioAssay AID1345083 (National Center for Advancing Translational Sciences (NCATS), 2018).
About 6,200 (6.6%) of roughly 94,000 compounds were called active. Roughly 31% stayed inconclusive and do not appear here. Calls come from the whole dose curve; as a rule, active = well fitted inhibition curve with a large enough effect; inconclusive = small, poorly fitted or top-dose-only effect; inactive = flat fitted curve, though single readings scatter. For the sample, actives were picked, then their nearest neighbours and some compounds at random.
% is set by controls: 0 for no effect and ±100 for the full control effect; potency is the fitted concentration of half-maximal effect.

Assay: Cytotoxic Profiling in HEK 293 Cell Line of Diverse Libraries Using Quantitative High-Throughput Screening; note: nearly all actives have a fitted effect of over 60% in size
Conditions: HEK 293 viability, ATP luminescence (CellTiter-Glo), 48-72 h; series mostly up to 115 µM; activity change, negative = cytotoxicity: at the top concentration
Outline: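 HEK 293 cells seeded at 250 cells/well were exposed to compound for 48 or 72 hr at 37 degree Celsius. Viability taken as ATP content by CellTiter-Glo luminescence.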
With `OC1CC(c2cc(N3CCC(c4nnc5n4CCCCC5)CC3)ncn2)C1` (stereo unspecified) the “activity change, negative = cytotoxicity” value was 2.4% (inactive). With `Cc1noc2c(NC3CCCCC3)cc(-c3ccsc3)nc12` the Potency was 89.1 µM (active). For `Cn1nccc1CN1CCc2nc(C3CC3)nc(-c3ccc(O)cc3)c2C1`, the “activity change, negative = cytotoxicity” value was -11.9% (inactive). In the case of `Cc1ccc(S(=O)(=O)N2CCCC(CCC(=O)N(C)C)C2)cc1` (stereo unspecified), the “activity change, negative = cytotoxicity” value was -7.42% (inactive). With `CN(Cc1nccn1C)C(=O)c1cc(CN2CCC(Cc3ccccc3)CC2)on1` the “activity change, negative = cytotoxicity” value was -28.8% (inactive). For `Cc1ccc(OCC(=O)NCc2cccnc2N2CCOCC2)cc1`, the “activity change, negative = cytotoxicity” value was -16.7% (inactive). With `CN(CCc1ccccn1)[C@@H]1[C@H](O)[C@H](CO)O[C@@H]1CNC1CCOCC1` the “activity change, negative = cytotoxicity” value was -6.2% (inactive). In the case of `CC(C)OCCCNC(=O)c1cc(-c2ccc(C(F)(F)F)cc2)nc2c1cnn2C`, the Potency was 44.7 µM (active). In the case of `CC(C)CCN1CCc2c(n(Cc3cccnc3)n(-c3ccccc3)c2=O)C1`, the “activity change, negative = cytotoxicity” value was 4.31% [at 172 µM] (inactive). For `CN1[C@@H](CCC(=O)NCc2ccccc2)CNC(=O)[C@@H]2[C@H]1CCN2Cc1csnn1`, the “activity change, negative = cytotoxicity” value was 0.839% [at 172 µM] (inactive). In the case of `COc1ccccc1Nc1ncc2c(n1)CN(C(=O)COc1ccccc1)CCN2`, the “activity change, negative = cytotoxicity” value was -45.3% [at 172 µM] (inactive). With `Cc1ccc(C(=O)N2CCC(CCC(=O)N3CCc4ccccc4C3)CC2)cc1` the Potency was 44.7 µM (active). With `CCC(=O)N1CCC(CC(=O)N2CCOCC2)C1` (stereo unspecified) the “activity change, negative = cytotoxicity” value was 7.81% (inactive). For `CN(C)C(=O)C1=NOC2CN(C(=O)c3ccn(C)n3)CC12` (stereo unspecified), the “outcome” value was “inactive [at 172 µM]”. In the case of `COc1cc(=O)n2c(c1C(=O)Nc1ccc(Cl)c(F)c1)CCCC2`, the “activity change, negative = cytotoxicity” value was -15.7% (inactive). With `COc1ccc(OC)c(S(=O)(=O)N2CCC(CC(=O)NCc3ccccc3)C2)c1` (stereo unspecified) the “activity change, negative = cytotoxicity” value was -14.4% (inactive). For `C[C@@H](NC(=O)c1cccnc1)c1c(-c2ccc(F)cc2)noc1C(=O)O`, the “activity change, negative = cytotoxicity” value was 4.65% [at 172 µM] (inactive). In the case of `O=C(c1nc(-c2cccnc2)c2cnccn12)N1CCN(c2ncccn2)CC1`, the “activity change, negative = cytotoxicity” value was -2.6% (inactive). In the case of `COC(=O)CCNC(=O)C1c2ccccc2C(=O)N(CC(C)C)C12CCCC2` (stereo unspecified), the “activity change, negative = cytotoxicity” value was -8.33% (inactive). In the case of `O=C(CCCc1ccccc1)NCCC1CCN(C(=O)Nc2cc(F)cc(F)c2)CC1`, the “activity change, negative = cytotoxicity” value was -10.7% (inactive). For `C=CCn1cc2c3c(cccc31)[C@H](CC(C)C)N[C@H](C(=O)NCC1CC1)C2`, the Potency was 79.4 µM (active). With `Cc1ccc(-c2ccc3nnc(CNC(=O)c4ccncc4)n3n2)cc1C` the “outcome” value was “inactive”. In the case of `COc1ccc(-c2noc(CC3CCN(C(=O)CC4CCCCC4)CC3)n2)cc1`, the Potency was 44.7 µM (active). With `O=C(N[C@H]1CCN2C(=O)c3ccccc3NC(=O)[C@H]12)c1cccs1` the “activity change, negative = cytotoxicity” value was 4.83% [at 172 µM] (inactive). For `O=C1Nc2ccccc2CC12CCN(CC1CC1)C2` (stereo unspecified), the “activity change, negative = cytotoxicity” value was -20.7% [at 172 µM] (inactive). With `CN(C)c1ccc(C(=O)N2CCN3C(=O)N(Cc4ccccc4)C(=O)[C@H]3C2)cc1` the “activity change, negative = cytotoxicity” value was -26.6% [at 172 µM] (inactive).
